# According to the supplement of paper PMC11417369:
# ± gives the standard deviation of the averaged measurements. The full ranking holds about 25,000 sequences; the median of “ln(normalized median fluorescence intensity)” is about 8.6, and the highest 2% start at about 10. The sample holds the highest values, similar sequences and a random draw of the others, so the mix is not that of the screen.
# System: PfAP2-EXP AP2 domain (GST-tagged)
# Experiment: gcPBM binding intensity (ln(normalized median fluorescence intensity)); higher = stronger DNA binding
# In short: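 The highest Masliner-normalised natural-log median intensity across replicate spots of either probe orientation is reported as binding intensity. GST-tagged P. falciparum DNA-binding domains expressed in E. coli were applied for 1 h to an Agilent 4 × 180k array of primer-extended double-stranded 36-bp intergenic genomic probes plus negative controls, and bound protein was detected with Alexa488 anti-GST antibody and scanned at 488 nm.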
row,Sequence,gcPBM binding intensity (ln)
1,AATAATATCATTTAGACACACACTCTTACAATATGT [CACACA_site8832],8.61 ± 0.45
2,ATCATGTTATATACATGTACATATATATATATATAA [XGTACX_site609],8.51 ± 0.4
3,TTAAAACCAAAACACAGTACATATATATATATATAT [XGTACX_site5668],10.3 ± 0.23
4,GTATTCTACAGACACATACACACATATATATATATA [CACACA_site3427],10.1 ± 0.22
5,ATTTATGTTATTGTATGTACACAATATAATGTTATT [XGTACX_site5657],8.56 ± 0.32
6,TGTAGTCTGGAGAAAAGTACATAGTATCTGGTAACC [XGTACX_site2025],8.62 ± 0.38
7,ATAAATAATATAAATACACACTAAAAAAAATATATA [CACACA_site4456],8.62 ± 0.54
8,CTATATATATATTTCAGTACATATTAAGAATATATA [XGTACX_site4860],8.31 ± 0.38
9,AATAATATACCTCTTGTGCACATATTAAAAGTTCAT [GTGCAC_site9536],8.97 ± 0.22
10,TTACACATACATATGTGGGAAAATATTGCTACATAT [CACACA_negctrl_site463],8.57 ± 0.49
11,TGTAGTCTGGAGAAACGTACACAGTATCTGGTAACA [XGTACX_site4938],8.34 ± 0.36
12,ATATACAGAAAAAATTAAAATAAATATGCAAAACAA [CACACA_negctrl_site704],8.86 ± 0.32
13,TATGTAACAAAAAAAAGTACACATATATATAGTGTA [XGTACX_site7772],8.52 ± 0.39
14,AAAATAAAAAGAAAAAATAAAAAGAAAAAATAAAAA [CACACA_negctrl_site120],8.33 ± 0.44
15,TATCACAAAATATACTGTACATACAGGCAGTAATAT [XGTACX_site2487],8.71 ± 0.34
16,TATATAAAAATCAATTGTACTTTTTTTTTTTTTTTT [XGTACX_site7327],8.52 ± 0.16
17,TTTCGTAACTATTTGTGTACATATATATATATATAT [XGTACX_site2920],10.3 ± 0.29
18,GATCTTTAAATTTATTGTACATAAATGTATATGTTA [XGTACX_site1107],8.59 ± 0.45
19,CACAATACTTTCATCACACATATATATATATATATA [CACACA_site4677],10.1 ± 0.28
20,TTAACTCAAGAGTGTACACATATATATATATATATA [CACACA_site4334],10.2 ± 0.47
21,TATATATATATATATTGTACATATTAATATTAGAAA [XGTACX_site8923],10.1 ± 0.39
22,TGAATAATATACATACGTACATACATATATATAATA [XGTACX_site1302],8.32 ± 0.3

row,Sequence,gcPBM binding intensity (ln)
1,TGATATTATATATATACACACATGTATGTATTTATA [CACACA_site4874],8.32 ± 0.42
2,AAGACAAAACAAAGAAGTACATATATATATATATAT [XGTACX_site4067],10.3 ± 0.4
3,AAATTATTAAAAAAAAGTACATATATATATATATAT [XGTACX_site8313],10.4 ± 0.25
4,TATCATTTATATATGTGTACTTATTTATTTATTTAT [XGTACX_site7961],8.82 ± 0.45
5,ATTAATTTTAATAAAGGTACACGTAGTTTTTTATTA [XGTACX_site7868],8.16 ± 0.34
6,AAAAAAAAAAAACATACACACACATATATATATATA [CACACA_site8452],10 ± 0.54
7,TATTATGTTATATATTGTACATGTTTATTGAAACAA [XGTACX_site5605],8.66 ± 0.21
8,TACATACAGAAACACACACACACATATATATATATA [CACACA_site2919],10 ± 0.28
9,ATTATATATAAATATACACACATATATAAAATACAT [CACACA_site5298],8.39 ± 0.28
10,CATATATATATATATACACACATATATATTTTCTTT [CACACA_site1457],8.69 ± 0.15
11,AAAAAATTATAAAAGTGTACATATATATATATATAT [XGTACX_site154],10 ± 0.38
12,CACTAAACATATACACGTACATGCAACGGATTTTTT [XGTACX_site461],8.74 ± 0.3
13,ACACATACATACATATGTACATATATACATATATAC [XGTACX_site5559],8.84 ± 0.26
14,TTTTTTTTTTTTAATACACACATATATATATTTATT [CACACA_site3994],8.38 ± 0.42
15,AAAATATATTCAACTTGTACATATATATATATATAT [XGTACX_site7629],10.3 ± 0.13
16,AGTTTTTATTAAAACAAAATTTAATTATAACGTTGA [XGTACX_negctrl_site298],8.08 ± 0.3
17,TACGTTCTGATATATACACACCTGGTATTAATTATG [CACACA_site7113],8.93 ± 0.46
18,TTAAAACATATTTTGAATTAATATATTTTAATATTA [XGTACX_negctrl_site148],7.72 ± 0.39
19,ATATACACATTAATAACACACAATATGATAACAAAT [CACACA_site7670],8.79 ± 0.33
20,AATAATATATTTAGGGGTACATAATAATATATTTTA [XGTACX_site8366],8.81 ± 0.6
21,ATATATATATTTACATGTACACATCTATATATAAAC [XGTACX_site5581],9.445 ± 0.049
22,TAAAATATTGTTATTACATGCAACCTTATGAAAAAT [TGCATGCA_site706],8.94 ± 0.17

row,Sequence,gcPBM binding intensity (ln)
1,TGTACAAATATGTACACACACACATATATATATATA [CACACA_site584],9.95 ± 0.31
2,AGCAAAAATTAAATAAATAAATATATATATATATAT [TGCATGCA_negctrl_site449],10.2 ± 0.63
3,TATATGAAGCTATAGACACACATATAAAAATATAAT [CACACA_site4850],8.64 ± 0.47
4,TGCATTTATATCTTCACACATATATATATATATATA [CACACA_site4516],10.2 ± 0.42
5,AAAGATACTTTCCTCAAACACACAAAACTATACAAC [CACACA_site1475],8.79 ± 0.45
6,AATTTTTAGTATATAACATAAAATAAAATAAAATAA [GTGCAC_negctrl_site696],8.47 ± 0.38
7,ATAATTAATGATGTATGTACGGAATTTATATATTTG [XGTACX_site5685],8.4 ± 0.33
8,TATATATTATAAAAGAGTACAGAAAGAAAAAAAAAT [XGTACX_site8305],9.12 ± 0.59
9,AAAAAAAAAAAAAAAGCACACATATAAATATGAATA [CACACA_site8391],8.41 ± 0.24
10,TATATATAAACATAATGTACATATAATAAGTAATAT [XGTACX_site497],8.89 ± 0.45
11,AAAATACCCGGACACACACACATATATATATATATT [CACACA_site6137],8.83 ± 0.31
12,TTTTTTTTTTTGATGGTGCAATATATTAAATAGAAA,8.86 ± 0.28
13,TAATTTTAAATATCTTCACACATTATATTTTTATAT [CACACA_site5411],8.34 ± 0.42
14,ATAATGTTTTATAATACACACATTATGTATATAAAT [CACACA_site4077],8.36 ± 0.38
15,TATTTTACTTTAAAAATGGAAAAAAAAAAGAATATT [CACACA_negctrl_site1360],8.38 ± 0.47
16,TTTTTTTTTTTCGGGGGTACTAATATATTATTAATA [XGTACX_site7809],10.4 ± 0.34
17,CTTTAAGTTATATGAAGTACAATTTAAAAAAATGAA [XGTACX_site358],8.41 ± 0.38
18,CACAGACACGGACACACACACACAAAAAAAAAAAGA [CACACA_site4436],8.44 ± 0.57
19,GGTATACACAAGTATACACACATATATATATATATA [CACACA_site9063],10.2 ± 0.22
20,TATATTAGAAGAAATTCACACATTCATGTAATCTTA [CACACA_site4706],8.07 ± 0.33
21,AATATAATATACATATGTACATATATATATATATAT [XGTACX_site8218],10 ± 0.32
22,GGCATACACAGACACACACACACACCCACATATATA [CACACA_site591],8.79 ± 0.4

row,Sequence,gcPBM binding intensity (ln)
1,ATAAGAAGGAACATAAATATATCATAAAAAAAAAAA [GTGCAC_negctrl_site169],8.56 ± 0.35
2,AAAAAAAAATGAAAAGAAAAAAAAAGAAAAAAGGGA [CACACA_negctrl_site287],8.61 ± 0.67
3,TTAATATATTTTAAAAGTACATAATATTATTTTTTA [XGTACX_site3642],8.04 ± 0.26
4,TATATTAAGAAACACACACACATATATATATATATA [CACACA_site1609],10.2 ± 0.3
5,ATTTTGTTTTTTTTTGCACACCATAAGGAGTGTAGG [CACACA_site1414],8.84 ± 0.41
6,TATGATTTTTATATATGTACGTATGGTGTTTTACAA [XGTACX_site6100],8.8 ± 0.42
7,AAGGAATAATATAAAACACACACATAAATATAAATA [CACACA_site9115],8.68 ± 0.26
8,GATTTATATTTTAAAAGTACAAGTTAAAATAAAAGT [XGTACX_site7059],8.74 ± 0.33
9,TACAGACATACATACACACATACATATATATATATA [CACACA_site1940],10.1 ± 0.11
10,CATAAATACATACATACACACATATATATATATATA [CACACA_site2106],10.2 ± 0.41
11,ATGATTTGTCTGAAATGTACATATATATATATATAT [XGTACX_site5247],10.3 ± 0.47
12,ATTATATTATTTTAAAGTACACACATATATTAATAT [XGTACX_site4769],8.63 ± 0.24
13,ATTGAAAATTGTTGCACACATAATAATTAAATATAT [CACACA_site1857],8.37 ± 0.23
14,ATATATATATATATATGTACATATATTTATATTTAT [XGTACX_site6179],9.99 ± 0.42
15,TGTGCTATATTCATATGTACATATAATTATTATATA [XGTACX_site3549],8.86 ± 0.028
16,TTTTAAACAAGACACACACACATATATATATATATA [CACACA_site925],10.2 ± 0.35
17,AAAAAAAAAAAACACACACACACACCCAAATATATA [CACACA_site150],8.49 ± 0.61
18,TTATAATTTAATAAATGTACATAAATAATATACATA [XGTACX_site7271],8.26 ± 0.18
19,AAAAAAATCACATAAAATACTTTATTTTATATTATA [GTGCAC_negctrl_site372],7.89 ± 0.36
20,GTTTATATTAAACAAACACACACATATATATATATA [CACACA_site8749],10.2 ± 0.26
21,AAAAAAAAAAAAAAAAAAAAAAAAATATATATATAT [CACACA_negctrl_site436],10 ± 0.31
22,AATATTATATATATGGGTACTAATTCCTTTAATTTC [XGTACX_site102],8.15 ± 0.3
